Screening data from PubChem.
MOR-DOR inv ag: inverse agonists of MOR-DOR heterodimerization, primary screen, cell-based, luminescence. cell-based MOR-DOR heterodimer luminescence, inverse agonism. inhibition, % at 9.3 µM. 340,000 compounds, 0.21% hits; in the data active = inhibition above about 22%, passing the limit was not always enough;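 also: 0% = cells with DMSO and 100% = wells without cells with DMSO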
Target sequence (P35372 whole entry, looked up): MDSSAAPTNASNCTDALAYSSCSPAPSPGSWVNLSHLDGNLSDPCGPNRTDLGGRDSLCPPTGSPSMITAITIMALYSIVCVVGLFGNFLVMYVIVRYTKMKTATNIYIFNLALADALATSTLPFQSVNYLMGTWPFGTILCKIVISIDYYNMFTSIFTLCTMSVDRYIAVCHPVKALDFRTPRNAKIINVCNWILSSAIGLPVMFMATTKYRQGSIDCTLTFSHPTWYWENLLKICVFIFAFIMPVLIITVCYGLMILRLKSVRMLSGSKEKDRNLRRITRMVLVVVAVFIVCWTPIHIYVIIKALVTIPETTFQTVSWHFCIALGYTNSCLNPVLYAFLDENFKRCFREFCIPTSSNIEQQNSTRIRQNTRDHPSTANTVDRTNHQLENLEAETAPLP
Target sequence (P41143 whole entry, looked up): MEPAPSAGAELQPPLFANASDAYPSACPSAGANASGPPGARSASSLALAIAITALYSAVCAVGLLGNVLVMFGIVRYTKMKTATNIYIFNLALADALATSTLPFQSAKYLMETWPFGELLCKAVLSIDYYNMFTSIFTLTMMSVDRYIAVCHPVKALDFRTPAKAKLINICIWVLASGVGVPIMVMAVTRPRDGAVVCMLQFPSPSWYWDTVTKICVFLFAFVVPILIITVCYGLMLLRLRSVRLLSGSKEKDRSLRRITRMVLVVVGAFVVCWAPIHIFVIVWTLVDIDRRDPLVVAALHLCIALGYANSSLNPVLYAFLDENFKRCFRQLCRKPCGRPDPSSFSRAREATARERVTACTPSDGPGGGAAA
OPRM1-OPRD1 ag: agonists of OPRM1-OPRD1 heterodimerization, primary screen, cell-based, luminescence. Mu-type opioid receptor (Homo sapiens) + Delta-type opioid receptor (Homo sapiens), …. cells. activation, % at 9.3 µM. 340,000 compounds, 0.3% hits. AID 504326, 2011;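 also: 0% = vehicle-treated cells and 100% = reference agonist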
HTR5A ag ctr: HTR5A agonists in luminescence cell assay, primary screen, counter-screen for OPRM1-OPRD1 heterodimer agonist project, full-deck HTS; 5-hydroxytryptamine receptor 5A (Homo sapiens), P47898; cell-based; activation, % at 9.3 µM; 340,000 compounds, 0.61% hits; in the data active = activation mostly above about 9.5%, no sharp cut-off; inactive = mostly below about 7.6%;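 also: 0% = cells with vehicle only and 100% = reference agonist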
HTR5A inv ag: HTR5A inverse agonists in luminescence cell assay, primary screen, counter-screen for OPRM1-OPRD1 heterodimer inverse agonist project, full-deck HTS; 5-hydroxytryptamine receptor 5A (Homo sapiens), P47898; HTR5A cell line, inverse agonism; inhibition, % at 9.3 µM; 340,000 compounds, 0.083% hits; AID 504634, 2011; in the data active = inhibition mostly above about 23%, no sharp cut-off; inactive = mostly below about 18%;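 also: 0% = cells with DMSO and 100% = no-cell wells with DMSO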
MOR-DOR ag conf: agonists of MOR-DOR heterodimerization, confirmation, cell-based, luminescence; shares compounds with OPRM1-OPRD1 ag; cells, luminescence complementation; activation, % at 9.3 µM; 830 compounds, 45% hits;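 also: 0% = vehicle-treated cells and 100% = reference agonist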
HTR5A ag counter: HTR5A agonists in cells, counter-screen for OPRM1-OPRD1 heterodimer agonist project, cell-based, luminescence; activation, % at 9.3 µM; 830 compounds, 8% hits; AID 504905, 2011; shares compounds with OPRM1-OPRD1 ag; HTR5A agonist counterscreen; in the data active = activation above about 17%;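 also: 0% = vehicle-treated cells and 100% = reference agonist response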
Starred values were filed as active, the others as inactive; i = inactive; . = not tested or not shown; + = active, no number. Hits are enriched below; roughly 1.1% of the tested compounds scored in any of these assays. Rule as the data show it, unless noted: active = activation above about 18%; inactive = the rest.

SMILES | MOR-DOR inv ag | OPRM1-OPRD1 ag | HTR5A ag ctr | HTR5A inv ag | MOR-DOR ag conf | HTR5A ag counter
C[C@]12CC[C@H](O)C[C@H]1CC[C@@H]1[C@@H]2C[C@@H](O)[C@]2(C)[C@@H](C3=CC(=O)OC3)CC[C@]12O | -385 | 69* | 34* | -63 | 40* | 30*
CC1(C)OC(c2ccccc2)=C/C(=C/C=C2C(=O)NC(=O)NC2=O)O1 | 3 | -1 | -3 | 9 | . | .
COC1CCC(OC2CC(C3(C)CCC4(CC(O)C(C)C(C(C)/C=C(\C)C(=O)C(C)CC(C)C(=O)O)O4)O3)OC3(OC(C4OC(O)(CO)C(C)CC4C)CC3C)C2C)OC1C (stereo not drawn) | -84 | 19* | 8 | -30 | . | .
CCCCNS(=O)(=O)c1ccc(OCC(=O)N2CCN(Cc3ccc4c(c3)OCO4)CC2)cc1 | 7 | -1 | 1 | 6 | . | .
CNC(=S)N1CCn2cccc2C1c1cccnc1 (stereo not drawn) | 14 | -3 | 10* | -27 | . | .
CC(=O)O[C@H]1CC[C@@]2(C)C(=CC(=O)C3C2CC[C@@]2(C)C3C[C@H](OC(C)=O)[C@@H]2OC(C)=O)C1 (stereo partly drawn) | 7 | -1 | 9.0* | -35 | . | .
CCOc1ccc(-n2c(O)c(/C=C3\C=Nc4ccccc43)c(=O)[nH]c2=O)cc1 | 0 | 0 | -1 | 5 | . | .
O=C(Cc1ccc(Cl)c(Cl)c1)NCC1(N2CCOCC2)CCCCC1 | 4 | -1 | -1 | 2 | . | .
Cn1cc[n+](C)c1P(=S)(c1ccccc1)c1ccccc1 | -218 | 39* | -7 | 19 | 5 | 15
CCCCn1c(NC(=O)c2ccc(Br)o2)c(C(=O)OCC)c2nc3ccccc3nc21 | 55* | -11 | -5 | 12 | . | .
CN1CCN(/N=C/c2c(O)n(Cc3ccc(F)cc3)c(=O)[nH]c2=O)CC1 | 7 | -1 | 5 | -1 | . | .
N=c1c[n+](CC23CC4CC(CC(C4)C2)C3)[n-]o1 | -109 | 24* | 4 | -4 | 36* | 2
O=CC(Cl)P(=O)(N1CCOCC1)N1CCOCC1 (stereo not drawn) | -2 | 0 | 1 | -1 | . | .
Clc1ccc(C(c2ccc(Cl)cc2)n2cc[n+](CC(OCc3ccc(Cl)cc3Cl)c3ccc(Cl)cc3Cl)c2)cc1 (stereo not drawn) | -347 | 63* | 20 | -10 | 50* | 10
COc1ccc2[nH]cc(CCN(C)C)c2c1 | 8 | -1 | . | . | . | .
CCOC(=O)C1(CCc2ccccc2)CCN(Cc2cccc3c2OCO3)CC1 | -206 | 36* | -4 | 9 | 11 | 0
C[C@H]1CC[C@@H]2[C@@H](C)[C@H]3[C@H](C[C@H]4[C@@H]5CC=C6C[C@@H](O[C@@H]7O[C@H](CO)[C@H](O)[C@H](O[C@@H]8O[C@H](CO)[C@@H](O)[C@H](O)[C@H]8O)[C@H]7O[C@@H]7O[C@@H](C)[C@H](O)[C@@H](O)[C@H]7O)CC[C@]6(C)[C@H]5CC[C@]34C)N2C1 | 10 | -2 | -1 | -29 | . | .
N=c1sccn1Cc1ccccc1F | -7 | 1 | -3 | 11 | . | .
CC1OC(OC2C(O)CC(OC3C(O)CC(OC4CCC5(C)C(CCC6C5CCC5(C)C(C7=CC(=O)OC7)C(O)CC65O)C4)OC3C)OC2C)CC(O)C1O (stereo not drawn) | -320 | 62* | 19* | -76 | . | .
CCOP(=O)(OCC)/C(C#N)=C/c1ccoc1 | 19 | -4 | 7 | -27 | . | .
COc1ccc(CCn2c(O)c(/C=N/NC(=O)c3ccncc3)c(=O)[nH]c2=O)cc1OC | 12 | -3 | -3 | -2 | . | .
CC(C)OC(=O)c1c(N)n(Cc2ccco2)c2nc3ccccc3nc12 | 21 | -4 | -5 | 11 | . | .
CN(C)C(CNC(=O)Cc1c(Cl)cccc1Cl)c1ccccc1 (stereo not drawn) | i | 145* | 1 | -3 | 1 | 4
N#Cc1cc(F)c(N2CCNCC2)cc1Cl | 5 | -1 | -3 | -16 | . | .
Clc1ccc(CSC(Cn2ccnc2)c2ccc(Cl)cc2Cl)cc1 (stereo not drawn) | i | + | 8 | -21 | i | 0
SMILES | MOR-DOR inv ag | OPRM1-OPRD1 ag | HTR5A ag ctr | HTR5A inv ag | MOR-DOR ag conf | HTR5A ag counter
Cc1ccc(C[n+]2c(-c3ccc(C)cc3)cc(-c3ccc(C)cc3)cc2-c2ccc(C)cc2)cc1 | -374 | 68* | 23* | -59 | 11 | 11
COC(=O)C1=C(c2cc3ccccc3o2)C[C@@H]2CC[C@H]1N2C(=O)NC(C)C | 16 | -3 | 5 | -13 | . | .
CCC1CN(C)CCC1(OC(C)=O)c1ccccc1 (stereo not drawn) | -124 | 25* | -4 | 6 | 23* | 4
CCOC(=O)C1(c2ccccc2)CCN(CCC(C#N)(c2ccccc2)c2ccccc2)CC1 | i | 288* | 7 | -25 | 0 | 4
Cc1nc2c(=O)n(C)c(=O)nc-2n(C)n1 | -101 | 20* | -2 | 6 | 22* | -2
CN1CCCC(C(=O)c2ccc(Cl)cc2)C1 (stereo not drawn) | -108 | 21* | -1 | 2 | 0 | -3
CCOC(=O)C1(CCc2ccccc2)CCN(Cc2cccc3cnccc23)CC1 | -69 | 15 | 7 | -8 | . | .
CC12CC[C@H]3[C@@H](CCC4(O)C[C@H](O)CCC34/C=N/NC(=O)c3ccccc3Cl)C1(O)CCC2C1=CC(=O)OC1 (stereo partly drawn) | 5 | -1 | 4 | -13 | . | .
CN1CCN(c2ccc([N+](=O)[O-])c(N/N=C3\CN4CCC3CC4)c2)CC1 | 2 | 0 | 1 | -2 | . | .
CCOC(=O)C1(c2ccccc2)CCN(CCC(=O)Nc2cccc(Br)c2)CC1 | -313 | 49* | 13 | 8 | 57* | -1
O=C(c1cn(Cc2ccccc2)c2ccccc12)C1CC1 | -6 | 1 | 11* | -28 | . | .
COc1ccc(OC)c(N2C(=O)CC(=O)NC2=O)c1 | 11 | -2 | 0 | -5 | . | .
